Experimental data from PubChem BioAssay AID1508600 (Functional Genomics Laboratory (NCATS/FGL), 2020).
In all, about 53,000 sequences went through this assay and about 3,700 (7%) were called active. Many of the other results were omitted from the sample, so actives are more common in it than they were. Unmarked numbers belong to inactive results.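 Rule for the calls: active = gene knockdowns whose robust z-score for IL-1 alpha signal is at least 2 or at most -2, so actives lie on both sides; inactive = the rest.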

Assay: Components of the Cytosolic LPS Sensing Pathway: Gene Identification via Genome-wide siRNA Screen
Details: RAW264.7 macrophages, IL-1a HTRF, actives lie on both sides, screened at 100 nM (by protocol), cells primed 5 h with Pam3CSK4 first
Text: Non-canonical inflammasome activation by cytosolic LPS is a critical component of the host response to Gram-negative bacterial infection, however we lack a comprehensive understanding of the cellular processes that control this pathway. Here we describe a genome-wide siRNA screen to identify genes regulating the mouse macrophage IL-1 alpha response to cytosolic LPS.
RAW264.7 cells were maintained in complete DMEM media, comprising DMEM with 4.5 g/L glucose, 10% FBS (Gemini Bio-Products, West Sacramento, CA), 2 mM Glutamine (Lonza) and 20 mM HEPES (Lonza), hereafter complete DMEM.
The RNAi screen was conducted in 384-well format using the Ambion Silencer Mouse Genome siRNA Library (#4391425), which consists of three unique, nonoverlapping, nonpooled siRNAs for each of 17,000 gene targets. siRNA reagents ([…]) were stamped into 384-well white flat-bottom microplates (Corning, 3570) using a Velocity11 VPrep liquid handling system (Agilent) integrated into a BioCel robotic platform (Agilent) in columns 1-22, leaving columns 23-24 empty for negative (Ambion, Negative control #1) and positive (mouse Casp4) controls, respectively. The median value of each plate's negative control column was used to normalize sample wells, and the positive control was used to assess transfection efficiency and assay performance.
Lipofectamine RNAiMAX Transfection Reagent ([…]; Invitrogen) was added in […] serum-free, antibiotic-free media to plate wells using a Thermo Scientific Matrix WellMate and Microplate Stacker. Plates were incubated for 45 min at room temperature to allow for the sufficient formation of siRNA-lipid complexes. Cells were seeded at a density of 1x10^4 cells per well in 20 microL media containing 20% (vol/vol) FBS without antibiotics. The final concentration of siRNA in each well was 100 nM. Cells were cultured for 48h at 37 degrees C in 5% CO2 before addition of […] of TLR ligand Pam3CSK4 for 5 hours. The medium was then removed, replaced with […] growth media and cell were transfected with […] of LipidA and TransIT-TKO (Mirus) for 24 hour. At the end of the LipidA treatment, […] of supernatant was transferred to a 384 Greiner Bio-one non-binding low volume plate and […] of IL-1a HTRF reagent (Cisbio, 62MIL1APEH) was added and incubated at room temperature overnight. The plates were read on an EnVision plate reader (PerkinElmer). Cell viability was measured by adding 20ul Cell Titer Glo to the original plate and running a luminescence read on the EnVision. The quantified IL-1a signal for each siRNA gene-targeted well was divided by the median of the negative control wells and multiplied by 100 to achieve a negative control normalized value for each well/siRNA. This normalized value was then used to generate a robust z-score by first taking the log of each value and then by subtracting the median and dividing by the […].
With GGUCGUGUACUCGUUCAGUTT against Pcdh10 the z-score was 2.04 (active).
With GGCCAGAACUGUUCCAAUUTT against Cilp the z-score was 1.15.
In the case of UUCCCACUCUGACUAUUUUTT against Olfr970, the z-score was -0.0332.
In the case of GGAAAUUUGGAAAUUGCCUTT against Ntm, the z-score was 2.46 (active).
In the case of GGCCGGUGCCUUUUAUUCUTT against Spib, the z-score was 3.26 (active).
GCCGCACCGAAAGUGAAAUTT against Copz2 showed a z-score of -0.391.
With CCUAUGUCCACCACAAAUGTT against Ifi209 the z-score was -0.14.
CGUUAAAUGGCAGUACAGATT against Qk showed a z-score of 0.388.
In the case of GGUAGACAAGAUCAUCGGATT against Dsc3, the z-score was 0.711.
For GGUAUUGUGGCCAGUAUUUTT against Ptdss2, the z-score was 0.185.
GCAAGAUCCAGAACACUCATT against Adora1 showed a z-score of -0.781.
For GGAGGAAAAGAGACAGCUCTT against Kank2, the z-score was -2.41 (active).
With GGAAUGGGAUUACACCUACTT against Mymk the z-score was 2.67 (active).
For CGAAGAUAAUUAUGGAGCCTT against Fat4, the z-score was 0.548.
For GGUUCCUUUAACUUUGGUUTT against A730089K16Rik, the z-score was 2.18 (active).
For GGCAUCCACACAGAACAAGTT against Zfp467, the z-score was -0.287.
Work on CCUACGUCAUUUCAGCACCTT against Hc yielded a z-score of 0.356.
Work on GCUCCUGUACAGUUCAAACTT against Mrpl17 yielded a z-score of 0.0768.
CCACUAUCCCACCAAUCACTT against Lypd8 gave a z-score of -1.03.
GCAAUCUGUUUAGAGAGAGTT against Slc10a5 gave a z-score of -1.16.
In the case of GGAGUCCUAGAACACACAGTT against Snap29, the z-score was -1.79.
In the case of GGUUAAUCUGAGAAUUCUATT against Kcnk1, the z-score was 0.717.
Work on CCAGUCACUAUUUGAGUGUTT against Erg yielded a z-score of 1.9.
GCUCCUACUACUGCUUUGCTT against Crem showed a z-score of 0.979.
In the case of GGAUAACUAUAUUCCAGUGTT against Rhobtb3, the z-score was 0.885.
With CCUACAAGCAGAGUACAAUTT against Myo10 the z-score was 1.06.
With GGAGGAAAAUGUCCUUGUUTT against Pth the z-score was 0.25.
GGAGGAAGACACUCCCUCUTT against Atf4 showed a z-score of -0.778.
With GGACCAGGUUUGUUUUUUATT against Stom the z-score was 1.03.
Sequence CCUGGCUGUAAUCACCAUCTT against Olfr1160 has a z-score of 0.953.
For GGAGGGACACAGAGAUUACTT against Auh, the z-score was 5.05 (active).
Sequence GGUGAACCCUUUGAGGAAGTT against Gstt3 has a z-score of -0.42.
For GGCAAAAGCGAAGAAUUUATT against E2f5, the z-score was 2.69 (active).
GGAAAGAGAUUCUCUUCUATT against Nsun2 showed a z-score of -1.2.
Sequence GGUAACCUAGUGUAAGUUUTT against Atg2b has a z-score of -0.0782.
In the case of GGAAUCAUCUGAACACACATT against Ctcf, the z-score was -2.18 (active).
GGGCACAAAGAUAUGAAUATT against Lgals3bp showed a z-score of 0.147.
In the case of GCAAUGAGUGCUAGUUUUUTT against Cdc42, the z-score was 2.6 (active).
GGGAAACUCAAACUGAUUGTT against 9930104L06Rik gave a z-score of 0.0417.
In the case of “GCCUUCUUAAGCUCUGAGCTT against Dhrs13”, the z-score was -2.97 (active).
For GGACUGAUUGUUUUAUGCUTT against Gdap10, the z-score was -1.06.
GGGAAUAAAAAGGAUCACUTT against Rab39 showed a z-score of 1.27.
With CGGAGUGAAACUACUCAUUTT against Ckb the z-score was -0.773.
Work on CCUUGGGAAUUACCCAGAGTT against Cage1 yielded a z-score of -0.565.
Sequence GGGCCUUAAUUUUCCUUUUTT against Podxl has a z-score of -0.107.
GCCACUCUUAGUGCUAACUTT against Tctn3 showed a z-score of -1.25.
GGGUUCAUUUUUGGCUUUCTT against Serpina3m showed a z-score of 0.0735.
CCGCUUCUCUAGUGAAUAATT against Uros showed a z-score of -1.56.
In the case of CCUUCUUGUGGGAGUGAAATT against Chodl, the z-score was -0.0597.
Work on GCUGAUCCAACUGGAAUCUTT against Cep164 yielded a z-score of 0.61.
Sequence GGGUUUAGCUCACUGAGUATT against Tm4sf5 has a z-score of -1.53.
GGACUUCAUAUUAGCAUGUTT against Plbd2 showed a z-score of -1.27.
For GCUAAUAGUCAUUAAACUGTT against Zfp2, the z-score was 1.76.
In the case of GGUAGCCAUAUCUAACAGCTT against Scd1, the z-score was -2.02 (active).
GCUUUUGACACUUAUAUGATT against Ptk7 gave a z-score of -0.299.
GGUUUGAUGACAAAUACACTT against Spcs2 showed a z-score of 1.6.
CCGGGAUGGAGAAUAAGCUTT against Fgfbp3 gave a z-score of -0.264.
In the case of GGAUGAUGCCCGAAAGAACTT against Zfp536, the z-score was -4.55 (active).
GCAUGUGACCUCGUCUUGCTT against Apbb2 gave a z-score of -1.04.
GCUACUCUCGCCUGUUACATT against Dcaf12 showed a z-score of 0.0053.
Sequence GGACUUUCGUCGUACUCGUTT against Terf1 has a z-score of -1.73.
With GCACAUUUAUCCCGGUGUATT against Pnpla2 the z-score was -2.01 (active).
For GGUGGAGAGUGAACAACAATT against Tpr, the z-score was -1.25.
With GUGAUUGGGAACCUGUUUATT against Paqr6 the z-score was -1.35.
With GGUGUUUGGGUACCAGUCUTT against Cyp8b1 the z-score was -1.03.
With GGAUAGCUCUAUUAUCUCUTT against Serpinb3a the z-score was 1.24.
With CCGAAAAUGGUUAGGACAUTT against Kynu the z-score was 1.44.
CCUAGACAUCAGUAAUGCGTT against Zbtb17 gave a z-score of -0.43.
CCAACACGUUGCACAGAGUTT against A830073O21Rik showed a z-score of 0.611.
